The whole screen tested about 5,500 compounds, of which about 2,000 (36%) were called active. Not shown: some 18% with an inconclusive outcome. No stated cut-off is given here; in the data, active means normalized growth mostly below about 0.91 (no sharp cut-off); inconclusive means no clear call, values can overlap the other calls; inactive means mostly above about 0.92. The list shows a part of the results.
Experiment: chemical genetic growth profiling, strain panel (AID 1159580);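 further: tested at 20 µM; growth read once vehicle control cultures reached saturation at 30 °C; 1 = growth at the plate median or of vehicle wells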
Conditions: S. cerevisiae deletion strains, growth OD
[1] = locus YAR019C, strain CDC15, stronger effect = lower value
[2] = locus YBL105C, strain PKC1, stronger effect = lower value
[3] = locus YBR135W, strain CKS1, stronger effect = lower value
[4] = locus YBR136W, strain MEC1, stronger effect = lower value
[5] = locus YBR160W, strain CDC28, stronger effect = lower value
[6] = locus YDL017W, strain CDC7, stronger effect = lower value
[7] = locus YDL028C, strain MPS1, stronger effect = lower value
[8] = locus YDL101C, strain DUN1, stronger effect = lower value
[9] = locus YDL108W, strain KIN28, stronger effect = lower value
[10] = locus YDL132W, strain cdc53, stronger effect = lower value
[11] = locus YDL214C, strain PRR2, stronger effect = lower value
[12] = locus YDR052C, strain DBF4, stronger effect = lower value
[13] = locus YDR054C, strain cdc34, stronger effect = lower value
[14] = locus YDR226W, strain ADK1, stronger effect = lower value
[15] = locus YDR477W, strain SNF1, stronger effect = lower value
[16] = locus YER123W, strain YCK3, stronger effect = lower value
[17] = locus YER133W, strain GLC7, stronger effect = lower value
[18] = locus YFL009W, strain cdc4, stronger effect = lower value
[19] = locus YFL029C, strain CAK1, stronger effect = lower value
[20] = locus YFR003C, strain YPI1, stronger effect = lower value
[21] = locus YFR019W, strain FAB1, stronger effect = lower value
[22] = locus YFR028C, strain CDC14, stronger effect = lower value
[23] = locus YGR040W, strain KSS1, stronger effect = lower value
[24] = locus YGR052W, strain FMP48, stronger effect = lower value
[25] = locus YGR092W, strain DBF2, stronger effect = lower value
[26] = locus YHR030C, strain SLT2, stronger effect = lower value
[27] = locus YHR079C, strain IRE1, stronger effect = lower value
[28] = locus YHR082C, strain KSP1, stronger effect = lower value
[29] = locus YHR205W, strain SCH9, stronger effect = lower value
[30] = locus YIL147C, strain SLN1, stronger effect = lower value
[31] = locus YJL095W, strain BCK1, stronger effect = lower value
[32] = locus YJL128C, strain PBS2, stronger effect = lower value
[33] = locus YJL157C, strain FAR1, stronger effect = lower value
[34] = locus YJR016C, strain ILV3, stronger effect = lower value
[35] = locus YJR066W, strain TOR1 (second series), stronger effect = lower value
[36] = locus YJR066W, strain TOR1, stronger effect = lower value
[37] = locus YKL048C, strain ELM1, stronger effect = lower value
[38] = locus YKL067W, strain YNK1, stronger effect = lower value
[39] = locus YKL101W, strain HSL1, stronger effect = lower value
[40] = locus YKL193C, strain SDS22, stronger effect = lower value
[41] = locus YKL203C, strain TOR2, stronger effect = lower value
[42] = locus YLR113W, strain HOG1, stronger effect = lower value
[43] = locus YLR133W, strain CKI1, stronger effect = lower value
[44] = locus YLR403W, strain SFP1, stronger effect = lower value
[45] = locus YML070W, strain DAK1, stronger effect = lower value
[46] = locus YMR001C, strain CDC5, stronger effect = lower value
[47] = locus YMR205C, strain PFK2 (second series), stronger effect = lower value
[48] = locus YMR277W, strain FCP1, stronger effect = lower value
[49] = locus YNL006W, strain LST8, stronger effect = lower value
[50] = locus YNL020C, strain ARK1, stronger effect = lower value
[51] = locus YNL161W, strain CBK1, stronger effect = lower value
[52] = locus YNL183C, strain NPR1, stronger effect = lower value
[53] = locus YNL207W, strain RIO2, stronger effect = lower value
[54] = locus YNL222W, strain SSU72, stronger effect = lower value
[55] = locus YNL307C, strain MCK1 (second series), stronger effect = lower value
[56] = locus YOL078W, strain AVO1, stronger effect = lower value
[57] = locus YOL136C, strain PFK27, stronger effect = lower value
[58] = locus YOR061W, strain CKA2, stronger effect = lower value
[59] = locus YOR119C, strain RIO1, stronger effect = lower value
[60] = locus YOR231W, strain MKK1, stronger effect = lower value
[61] = locus YOR329C, strain SCD5, stronger effect = lower value
[62] = locus YPL031C, strain PHO85, stronger effect = lower value
[63] = locus YPL153C, strain RAD53, stronger effect = lower value
[64] = locus YPL204W, strain HRR25, stronger effect = lower value
[65] = locus YPL209C, strain IPL1, stronger effect = lower value
[66] = locus YPL256C, strain CLN2, stronger effect = lower value
[67] = locus YPR025C, strain CCL1, stronger effect = lower value
[68] = locus YPR106W, strain ISR1, stronger effect = lower value
[69] = locus YPR111W, strain DBF20, stronger effect = lower value
[70] = strain NNK1, stronger effect = lower value
[71] = strain TSCII, stronger effect = lower value

Measured: normalized growth

O=C(Nc1ccc(Cl)cc1)SCc1c(Cl)cccc1Cl
active: [21] 0.747 | [26] 0.793 | [42] 0.728 | [66] 0.811
inactive: [1] 0.985 | [2] 0.976 | [3] 0.984 | [4] 0.967 | [5] 0.988 | [6] 0.976 | [7] 0.987 | [8] 0.974 | [9] 0.959 | [10] 0.999 | [11] 0.786 | [12] 0.974 | [13] 0.953 | [14] 0.969 | [15] 0.83 | [16] 0.659 | [17] 0.834 | [18] 1 | [19] 0.975 | [20] 0.972 | [22] 0.988 | [23] 0.808 | [24] 0.765 | [25] 0.763 | [27] 0.748 | [28] 0.787 | [29] 0.919 | [30] 0.973 | [31] 0.745 | [32] 0.92 | [33] 0.76 | [34] 0.995 | [35] 0.746 | [36] 0.788 | [37] 0.891 | [38] 0.8 | [39] 0.83 | [40] 0.973 | [41] 0.891 | [43] 0.816 | [44] 0.897 | [45] 0.783 | [46] 0.971 | [47] 0.836 | [48] 0.975 | [49] 0.989 | [50] 0.771 | [51] 0.974 | [52] 0.821 | [53] 0.955 | [54] 0.979 | [55] 0.721 | [56] 0.977 | [57] 0.761 | [58] 0.756 | [59] 0.905 | [60] 0.831 | [61] 0.979 | [62] 0.778 | [63] 0.798 | [64] 0.813 | [65] 0.972 | [67] 0.988 | [68] 0.963 | [69] 0.961 | [70] 0.954 | [71] 0.978

S=C(Nc1ccc(Cl)cc1)SCc1c(Cl)cccc1Cl
inactive: [1] 0.976 | [2] 0.984 | [3] 0.977 | [4] 0.996 | [5] 0.987 | [6] 0.984 | [7] 0.985 | [8] 0.993 | [9] 0.997 | [10] 0.979 | [11] 0.96 | [12] 0.989 | [13] 0.978 | [14] 0.983 | [15] 0.95 | [16] 0.973 | [17] 0.915 | [18] 0.977 | [19] 0.974 | [20] 0.984 | [21] 0.961 | [22] 0.971 | [23] 0.938 | [24] 1.06 | [25] 0.89 | [26] 0.996 | [27] 1.08 | [28] 1.03 | [29] 0.999 | [30] 0.992 | [31] 1.05 | [32] 0.967 | [33] 0.96 | [34] 0.973 | [35] 0.932 | [36] 1.02 | [37] 0.992 | [38] 0.972 | [39] 0.994 | [40] 0.978 | [41] 1.02 | [42] 1.09 | [43] 0.993 | [44] 0.95 | [45] 0.957 | [46] 0.971 | [47] 0.987 | [48] 0.973 | [49] 0.972 | [50] 0.983 | [51] 0.978 | [52] 1.03 | [53] 0.983 | [54] 0.976 | [55] 0.978 | [56] 0.979 | [57] 0.973 | [58] 0.955 | [59] 0.97 | [60] 1.06 | [61] 0.983 | [62] 0.956 | [63] 0.949 | [64] 0.939 | [65] 0.989 | [66] 1.08 | [67] 0.987 | [68] 0.994 | [69] 0.986 | [70] 0.999 | [71] 0.981

Source: PubChem BioAssay AID1159580 (chemical genetic matrix, 2015)
